Experimental data taken from PubChem BioAssay.
Active and inactive are the calls of the source. Unless noted, the rule behind the calls is not given here.

Columns and labels:
[1] = HepG2 liver cancer cell viability effects, profiling panel, resazurin fluorescence, 24 h, PK04 Diversity Set (AID 1172); conditions: higher = more signal; note: test concentration not given here
[2] = basal S. cerevisiae growth modulation, no modifier, primary screen, OD600, strain BY4716, 24 h, basal condition (AID 1173); conditions: OD600, 24 h, higher = more signal, called active from +8 up or from −8 down
[3] = MM1S myeloma cell viability, profiling panel, resazurin fluorescence, basal, 24 h, PK04 Diversity Set (AID 1174); conditions: higher = more signal, called active from +8 up or from −8 down;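 note: MM1S multiple myeloma cell line; test concentration not given here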
[4] = target: Dihydroorotate dehydrogenase (quinone), mitochondrial (Plasmodium falciparum (isolate 3D7)) (UniProt Q08210); assay: PfDHODH enzyme inhibitors, primary screen, biochemical, C-terminal His tag, absorbance 600 nm (AID 1175); conditions: DCIP absorbance 600 nm, higher = more signal, called active from +8 up or from −8 down;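 note: recombinant parasite enzyme with a five histidine tag at its C terminus; test concentration not given here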
Dihydroorotate dehydrogenase (quinone), mitochondrial (Plasmodium falciparum (isolate 3D7)), sequence (Q08210 whole entry, looked up): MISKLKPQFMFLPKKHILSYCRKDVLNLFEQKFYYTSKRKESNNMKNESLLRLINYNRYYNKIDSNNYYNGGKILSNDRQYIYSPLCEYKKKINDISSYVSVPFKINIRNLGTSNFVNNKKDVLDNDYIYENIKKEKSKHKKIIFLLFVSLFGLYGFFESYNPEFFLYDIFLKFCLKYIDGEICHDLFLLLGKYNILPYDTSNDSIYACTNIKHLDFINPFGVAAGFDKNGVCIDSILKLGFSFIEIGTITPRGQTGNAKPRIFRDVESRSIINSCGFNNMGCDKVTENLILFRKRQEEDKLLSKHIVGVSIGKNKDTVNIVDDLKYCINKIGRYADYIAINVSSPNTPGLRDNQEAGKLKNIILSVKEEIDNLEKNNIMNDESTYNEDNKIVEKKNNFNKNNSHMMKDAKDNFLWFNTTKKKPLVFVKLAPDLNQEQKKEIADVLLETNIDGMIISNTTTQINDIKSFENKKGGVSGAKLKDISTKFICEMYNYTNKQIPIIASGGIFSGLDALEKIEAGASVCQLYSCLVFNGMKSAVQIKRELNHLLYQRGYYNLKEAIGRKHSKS

[5] = P. aeruginosa biofilm formation inhibitors, primary screen, strain PAO1, LB-PBS medium, absorbance 600 nm (AID 1176); note: test concentration not given here; conditions: P. aeruginosa PAO1 growth/biofilm, A600, 12 h; higher = more signal
[6] = S. cerevisiae RM11-1a growth modifiers, primary screen, strain RM11-1a, OD600, basal, 24 h (AID 1177); conditions: OD600, 24 h, higher = more signal, called active from +8 up or from −8 down;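 note: cultures grown under basal conditions with no added stressor; test concentration not given here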
[7] = E. coli acrAB mutant growth effects, primary screen, E. coli filamentation inducers, strain DRC39, OD650, 24 h (AID 1178); conditions: higher = more signal, called active from +8 up or from −8 down;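 note: growth measured as culture turbidity by optical density at 650 nm; test concentration not given here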
[8] = E. coli acrAB mutant growth effects, primary screen, E. coli filamentation inducers, strain DRC39, OD650, 48 h (AID 1179);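 note: screen aims at cell division blockers that make cells filament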; conditions: E. coli DRC39 delta-acrAB growth, higher = more signal, called active from +8 up or from −8 down
[9] = RPMI8226 myeloma cell viability, profiling panel, resazurin fluorescence, basal, 24 h, PK04 Diversity Set (AID 1180); conditions: higher = more signal;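 note: RPMI8826 multiple myeloma cell line at 5000 cells per well; test concentration not given here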
[10] = target: E3 ubiquitin-protein ligase XIAP (Homo sapiens) (UniProt P98170); assay: XIAP binders, primary screen, biophysical, small-molecule microarray, fluorescence 635 nm (AID 1181); conditions: small-molecule microarray binding, higher = more signal;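 note: score merges 667 nm emission and signal to noise over triplicate slides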
E3 ubiquitin-protein ligase XIAP (Homo sapiens), sequence (P98170 whole entry, looked up): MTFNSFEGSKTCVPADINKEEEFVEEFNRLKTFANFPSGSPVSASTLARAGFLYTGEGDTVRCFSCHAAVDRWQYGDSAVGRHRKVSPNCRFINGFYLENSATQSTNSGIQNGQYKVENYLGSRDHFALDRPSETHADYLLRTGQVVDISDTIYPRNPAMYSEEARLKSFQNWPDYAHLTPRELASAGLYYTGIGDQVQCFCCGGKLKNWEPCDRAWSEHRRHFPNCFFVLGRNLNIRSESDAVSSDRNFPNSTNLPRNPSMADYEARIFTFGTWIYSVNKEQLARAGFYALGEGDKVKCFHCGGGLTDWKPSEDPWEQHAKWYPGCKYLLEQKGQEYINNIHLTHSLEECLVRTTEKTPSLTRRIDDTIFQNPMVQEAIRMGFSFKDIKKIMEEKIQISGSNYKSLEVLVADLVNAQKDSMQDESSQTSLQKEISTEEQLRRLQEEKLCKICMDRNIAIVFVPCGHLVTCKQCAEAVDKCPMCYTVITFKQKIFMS

| SMILES | z-score [1] | z-score [2] | z-score [3] | composite z-score [4] | z-score [5] | z-score [6] | z-score [7] | z-score [8] | z-score [9] | composite z-score [10] |
| --- | --- | --- | --- | --- | --- | --- | --- | --- | --- | --- |
| COC(=O)CC=C[C@@H](C)[C@@H](C=NOC[C@@H](O)COCc1ccco1)NS(=O)(=O)c1ccc(C)cc1 | -0.8 | 0.0959 (inactive) | -0.309 (inactive) | 0.444 (inactive) | -0.312 (inactive) | 0.186 (inactive) | 0.388 (inactive) | 0.124 (inactive) | -0.974 | -0.309 |
| CON=C(C)CCN1CCCCc2nc(C)c(C)cc21 | -0.18 | -0.571 (inactive) | 0.183 (inactive) | -1.07 (inactive) | 0.323 (inactive) | -0.11 (inactive) | 0.852 (inactive) | -0.78 (inactive) | 0.6 | 0.496 |
| CC(=O)OC[C@H]1O[C@@H](ON=C(C)CCN2CCCCc3nc(C)c(C)cc32)[C@H](OC(C)=O)[C@@H](OC(C)=O)[C@@H]1OC(C)=O | -0.077 | -0.436 (inactive) | 0.382 (inactive) | -2.52 (inactive) | -0.679 (inactive) | -1.15 (inactive) | -1.24 (inactive) | -0.816 (inactive) | -0.0356 | 0.0899 |
| COc1ccc(O[C@H]2C=C[C@@H](c3ccccc3)O[C@@H]2COC(=O)NCc2cccc3ccccc23)cc1 | -0.556 | 0.476 (inactive) | -0.079 (inactive) | -0.0459 (inactive) | 0.79 (inactive) | 0.846 (inactive) | -0.424 (inactive) | -0.257 (inactive) | 0.283 | -0.0448 |
| CC(CCN1CCc2nc(-c3ccccc3)c(-c3ccccc3)cc2C1)=NO[C@H](C)c1cn([C@H](CO)Cc2ccccc2)nn1 | -0.391 | -1.74 (inactive) | 0.474 (inactive) | -1.38 (inactive) | 0.593 (inactive) | -0.222 (inactive) | -0.424 (inactive) | -1.95 (inactive) | 0.2 | -0.156 |
| CCN1C(=O)[C@H]2[C@H]3[C@H](O)[C@H](O)CC(=NNC(=O)OCc4ccccc4)[C@@H]3CC[C@H]2C1=O | -0.501 | 0.226 (inactive) | -0.453 (inactive) | -0.283 (inactive) | -0.814 (inactive) | -0.338 (inactive) | 0.313 (inactive) | 0.0507 (inactive) | -0.747 | -0.0476 |
| CO[C@@H]1COC(=O)CC=C[C@H](C)[C@H](OC)COC(=O)[C@@H]2CCCN2C(=O)CC=C[C@H]1C | -0.144 | -1.17 (inactive) | 0.918 (inactive) | -0.222 (inactive) | -1.33 (inactive) | -0.203 (inactive) | 0.422 (inactive) | -0.0617 (inactive) | 0.306 | -0.02 |
| COCCNC(=O)OCC1CCCC2(CC(OC(=O)NCc3cccc4ccccc34)CC(CCC(=O)N[C@@H](C)C(=O)OC)O2)O1 (stereo not given in full) | 1.77 | -0.0524 (inactive) | 0.343 (inactive) | 0.124 (inactive) | -0.303 (inactive) | 1.36 (inactive) | 0.17 (inactive) | 0.812 (inactive) | 0.79 | -0.0999 |
| CO[C@@H]1C=CCC(=O)N[C@@H](C)C(=O)OC[C@@H](NS(=O)(=O)c2ccc(C)cc2)[C@H](C)C=CCC(=O)OC[C@H]1C | -0.0689 | -0.872 (inactive) | -0.0213 (inactive) | -0.165 (inactive) | -0.212 (inactive) | -0.876 (inactive) | 0.0721 (inactive) | -0.418 (inactive) | 0.135 | 0.201 |
| COC(=O)[C@@H]1CC[C@H](C)[C@@H](c2ccc(Br)cc2)N1C(=O)C(F)(F)F | 0.0841 | -0.475 (inactive) | 0.27 (inactive) | 0.724 (inactive) | 0.213 (inactive) | 1.21 (inactive) | -0.0765 (inactive) | -0.204 (inactive) | 0.399 | 0.0225 |
| O=C1[C@H]2[C@H]3[C@H](O)[C@H](O)CC(=NO[C@@H]4O[C@H](CO)[C@@H](O)[C@H](O)[C@H]4O)[C@@H]3CC[C@H]2C(=O)N1C1CCCCC1 | -0.841 | 0.431 (inactive) | -2.35 (inactive) | -0.201 (inactive) | 0.553 (inactive) | 0.237 (inactive) | -0.0163 (inactive) | 0.27 (inactive) | -0.917 | -0.132 |
| O=C(NN=C1C[C@@H](O)[C@@H](O)[C@@H]2[C@@H]3C(=O)N(Cc4ccc5c(c4)OCO5)C(=O)[C@@H]3CC[C@@H]12)OCc1ccccc1 | 0.0352 | -1.59 (inactive) | 0.987 (inactive) | -2.65 (inactive) | -0.683 (inactive) | -1.09 (inactive) | 0.747 (inactive) | -0.715 (inactive) | -0.32 | -0.152 |
| C[C@H]1CC[C@H]2C(=O)O[C@H](CO)CN2[C@@H]1c1ccc(Br)cc1 | 0.72 | -8.2 (active) | 0.678 (inactive) | 0.586 (inactive) | 0.441 (inactive) | -0.356 (inactive) | 0.342 (inactive) | -0.016 (inactive) | -0.817 | 0.0733 |
| CO[C@@H](C(C)C)[C@@H](C)C1OC(=O)CC1O (stereo not given in full) | -0.544 | -0.139 (inactive) | -0.766 (inactive) | -0.531 (inactive) | -0.139 (inactive) | -0.622 (inactive) | 0.284 (inactive) | 0.468 (inactive) | -1.17 | -0.0391 |
| COCOc1ccc(Br)cc1C(=O)C=Cc1ccc2c(c1)OCO2 | -2.37 | -3.33 (inactive) | -3.86 (inactive) | -1.1 (inactive) | 1.01 (inactive) | 0.616 (inactive) | 0.725 (inactive) | 0.253 (inactive) | -3.36 | -0.0076 |
| CCCCOC(OCCCC)C(O)CSc1ccc2ccccc2c1 (stereo not given) | -0.879 | -2.07 (inactive) | -1.99 (inactive) | -0.161 (inactive) | 0.344 (inactive) | 0.363 (inactive) | 0.872 (inactive) | 1.01 (inactive) | -1.37 | 0.0506 |
| O=C1[C@H]2[C@H]3[C@H](O)[C@H](O)CC(=NOC[C@@H](O)COCc4ccco4)[C@@H]3CC[C@H]2C(=O)N1Cc1ccc2c(c1)OCO2 | 0.351 | 0.182 (inactive) | -0.524 (inactive) | -0.395 (inactive) | 0.0578 (inactive) | 0.865 (inactive) | 0.764 (inactive) | 1.29 (inactive) | 0.501 | -0.148 |
| O=C1[C@H]2[C@H]3[C@H](O)[C@H](O)CC(=NO[C@@H]4O[C@H](CO)[C@@H](O)[C@H](O)[C@H]4O)[C@@H]3CC[C@H]2C(=O)N1c1cccc(Oc2ccccc2)c1 | 0.647 | 0.0857 (inactive) | -0.602 (inactive) | -0.111 (inactive) | -0.343 (inactive) | 0.0867 (inactive) | -0.492 (inactive) | -0.961 (inactive) | 0.279 | -0.124 |
| CCOC(=O)[C@H](CC(C)C)NC(=O)CCC1CC(OC(=O)NCCc2ccc(F)cc2)CC2(CCCC(COC(=O)NCCCN3CCCC3=O)O2)O1 (stereo not given in full) | 0.653 | -0.796 (inactive) | 0.469 (inactive) | 0.0102 (inactive) | 0.909 (inactive) | -0.129 (inactive) | 0.698 (inactive) | -0.405 (inactive) | 1.32 | -0.179 |
| CCOC(=O)[C@H](Cc1ccccc1)NC(=O)CCC1CC(OC(=O)NCCc2ccc(F)cc2)CC2(CCCC(COC(=O)NCCC(C)C)O2)O1 (stereo not given in full) | 0.456 | -0.0624 (inactive) | 0.129 (inactive) | 0.0106 (inactive) | 0.0737 (inactive) | 1.05 (inactive) | 0.953 (inactive) | -0.203 (inactive) | 1.16 | -0.0543 |
| CCOC(=O)NN=C1C[C@@H](O)[C@@H](O)[C@@H]2[C@@H]3C(=O)N(C[C@@H]4CCCO4)C(=O)[C@@H]3CC[C@H]12 | 0.0254 | 0.197 (inactive) | -0.841 (inactive) | -1.36 (inactive) | -0.495 (inactive) | -0.396 (inactive) | 0.213 (inactive) | 0.626 (inactive) | -0.248 | -0.02 |
| CO[C@@H]1[C@H](O)CO[C@H]1C=Cc1ccccc1 | -1.01 | -1.05 (inactive) | 0.841 (inactive) | 0.295 (inactive) | -0.859 (inactive) | -0.113 (inactive) | -0.442 (inactive) | 0.207 (inactive) | 0.941 | -0.123 |
| C[C@@H]1CC[C@H]2C(=O)OC(Cc3ccccc3)CN2[C@H]1c1ccc(Br)cc1 (stereo not given in full) | 0.352 | -3.48 (inactive) | 0.417 (inactive) | 0.637 (inactive) | -0.658 (inactive) | 0.2 (inactive) | 1.06 (inactive) | 0.485 (inactive) | -0.726 | 0.0299 |
| CCOC(=O)CCN1C(=O)[C@H]2[C@H]3[C@H](O)[C@H](O)CC(=NNC(=O)OCc4ccc(OC)cc4)[C@H]3CC[C@H]2C1=O | 0.0785 | -3 (inactive) | -0.451 (inactive) | 0.0913 (inactive) | 1.07 (inactive) | -0.595 (inactive) | -0.653 (inactive) | -0.652 (inactive) | -0.244 | 0.12 |
| O=C1C=C[C@@H](O)[C@@H]2[C@@H]3C(=O)N(C4CCCCC4)C(=O)[C@@H]3CC[C@@H]12 | -0.295 | -1.28 (inactive) | -1.45 (inactive) | -0.168 (inactive) | -0.601 (inactive) | 0.246 (inactive) | -0.292 (inactive) | -0.191 (inactive) | -1.31 | -0.269 |
| COc1ccc(O[C@H]2C=C[C@@H](c3ccccc3)O[C@@H]2COC(=O)CCC(C)=NOC[C@@H](O)COCc2ccco2)cc1 | 0.206 | -1.06 (inactive) | -1.11 (inactive) | -2.35 (inactive) | -0.0903 (inactive) | -1.48 (inactive) | -0.129 (inactive) | -0.902 (inactive) | 0.37 | 0.122 |
